The values below come from PubChem BioAssay (NCATS).

For test [1], the target named is Catechol O-methyltransferase (Homo sapiens) (UniProt P21964). Nature of the test: Confirmatory Screen for Target Class Profiling of Small Molecule Inhibitors of Methyltransferases (AID 1745852; calls by dose curve; also: potency is read from the fitted curve at half-maximal effect; as to activity change, negative = inhibition: % is scaled to controls: 0 for no effect and ±100 for the full control effect). Particulars: MTase-Glo luminescence, SAH detection, recombinant enzyme; measured here: COMT max response; stronger effect = lower value.
Sequence of Catechol O-methyltransferase (Homo sapiens) (P21964 whole entry, looked up): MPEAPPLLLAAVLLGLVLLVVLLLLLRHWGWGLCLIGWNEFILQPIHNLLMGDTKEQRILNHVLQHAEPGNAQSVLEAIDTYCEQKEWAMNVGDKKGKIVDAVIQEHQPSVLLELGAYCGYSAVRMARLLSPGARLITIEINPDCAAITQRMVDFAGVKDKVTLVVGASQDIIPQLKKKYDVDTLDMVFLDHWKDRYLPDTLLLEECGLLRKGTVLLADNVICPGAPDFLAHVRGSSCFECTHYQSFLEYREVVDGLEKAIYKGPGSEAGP
Test [2] has as its target Guanidinoacetate N-methyltransferase (Homo sapiens) (UniProt Q14353). Described as above. Particulars: MTase-Glo luminescence, SAH detection, recombinant enzyme; activity change, negative = inhibition: at 57.3 µM (top of the series) unless noted; series mostly up to 57.3 µM.
In test [3] the target is Nicotinamide N-methyltransferase (Homo sapiens) (UniProt P40261). Described as above. Conditions: MTase-Glo luminescence, SAH detection, recombinant enzyme; measured here: NNMT max response; stronger effect = lower value.
Sequence of Nicotinamide N-methyltransferase (Homo sapiens) (P40261 whole entry, looked up): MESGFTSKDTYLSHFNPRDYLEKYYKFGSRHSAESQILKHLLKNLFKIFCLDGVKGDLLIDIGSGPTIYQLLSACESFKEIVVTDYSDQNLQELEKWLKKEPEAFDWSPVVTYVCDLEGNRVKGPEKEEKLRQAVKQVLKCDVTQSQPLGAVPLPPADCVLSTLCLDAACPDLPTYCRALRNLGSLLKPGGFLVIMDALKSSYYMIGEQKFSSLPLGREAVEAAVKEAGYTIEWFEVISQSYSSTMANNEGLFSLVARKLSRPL
For test [4], the target named is Phenylethanolamine N-methyltransferase (Homo sapiens) (UniProt P11086). The description is as above. Particulars: MTase-Glo luminescence, SAH detection, recombinant enzyme; measured here: PNMT max response; stronger effect = lower value.
Sequence of Phenylethanolamine N-methyltransferase (Homo sapiens) (P11086 whole entry, looked up): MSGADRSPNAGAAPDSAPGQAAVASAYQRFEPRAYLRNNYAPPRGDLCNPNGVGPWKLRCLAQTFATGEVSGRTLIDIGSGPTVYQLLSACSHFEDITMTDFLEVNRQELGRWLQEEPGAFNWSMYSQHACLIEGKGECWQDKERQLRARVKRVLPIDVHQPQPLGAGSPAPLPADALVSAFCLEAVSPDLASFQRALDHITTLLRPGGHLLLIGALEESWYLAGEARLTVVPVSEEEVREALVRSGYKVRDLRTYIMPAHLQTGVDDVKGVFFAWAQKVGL
In test [5] the target is Glutathione peroxidase 1 (Homo sapiens) (UniProt P07203). Nature of the test: Primary qHTS Assay for Inhibitors of Recombinant Selenoprotein Glutathione Peroxidase 1 (GPX1) (AID 1845191). Also: nearly all actives have a fitted effect of over 65% in size. Conditions: recombinant GPX1, GR-coupled NADPH fluorescence, 15 min; series mostly up to 48.8 µM. An outline of the steps:
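GR-coupled readout: NADPH consumption tracked by fluorescence, ex 340/em 450 nm, at t=0 and after 15 min at RT. Final mix 10 nM GPX1, 1 mM GSH, 0.5 mM CHP, 0.5 mM NADPH, 100 nM GR, 0.01% BSA, following 30 min enzyme–compound preincubation.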

Test [6] deals with Phospholipid hydroperoxide glutathione peroxidase GPX4 (Homo sapiens) (UniProt P36969). The test is described as follows: Primary qHTS Assay for Inhibitors of Recombinant Selenoprotein Glutathione Peroxidase 4 (GPX4) (AID 1845192). Also: nearly all actives have a fitted effect of over 65% in size. As to activity change, negative = inhibition: % is scaled to controls: 0 for no effect and ±100 for the full control effect. Particulars: recombinant GPX4, GR-coupled NADPH fluorescence, 15 min; series mostly up to 50 µM. An outline of the steps: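 Steps: GPX4 plus compound, 30 min RT; add GR/GSH/NADPH master mix; start with cumene hydroperoxide; read 340/450 nm fluorescence at 0 and 15 min. Finals were 200 nM GPX4, 1 mM GSH, 0.5 mM CHP, 0.5 mM NADPH, 100 nM GR.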
Sequence of Phospholipid hydroperoxide glutathione peroxidase GPX4 (Homo sapiens) (P36969 whole entry, looked up): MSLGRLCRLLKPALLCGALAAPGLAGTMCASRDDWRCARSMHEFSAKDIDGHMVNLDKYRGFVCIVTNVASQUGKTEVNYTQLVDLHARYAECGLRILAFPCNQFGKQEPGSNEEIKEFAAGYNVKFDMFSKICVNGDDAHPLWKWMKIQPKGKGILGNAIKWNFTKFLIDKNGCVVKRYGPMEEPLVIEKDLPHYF
(In qHTS, concentration-response curves come from the screen itself.)

For test [7], the target named is Luciferin 4-monooxygenase (Photinus pyralis) (UniProt P08659). The test is described as follows: Primary firefly luciferase (FLuc) qHTS assay for identification of artifact compounds. (AID 1845220). Also: nearly all actives have a fitted effect of over 60% in size.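 As to activity change, negative = inhibition: plate controls were DMSO vehicle for no effect and no enzyme for full effect.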 Particulars: purified firefly luciferase, luminescence, 5 min; series mostly up to 54.1 µM. An outline of the steps: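 D-luciferin and ATP (10 uM each, final) in Tris acetate buffer pH 7.6 were incubated with compounds for 15 min at room temperature. The reaction was started with 10 nM Photinus pyralis luciferase and luminescence read after 5 min. Percent inhibition was fitted to a 4-parameter Hill equation.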

For test [8], the target named is Rap guanine nucleotide exchange factor 3 (Homo sapiens) (UniProt O95398). Nature of the test: Confirmatory qHTS for agonist of cAMP-regulated guanine nucleotide exchange factor 3 (EPAC1) (AID 1645881).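 Also: EPAC1 catalysed release of BODIPY-GDP from Rap1B seen as fluorescence loss; nearly all actives have a fitted effect of over 75% in size.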 Particulars: EPAC1 Rap1B BODIPY-GDP exchange fluorescence, 100% = cAMP control response; series mostly up to 154 µM.
Sequence of Rap guanine nucleotide exchange factor 3 (Homo sapiens) (O95398 whole entry, looked up): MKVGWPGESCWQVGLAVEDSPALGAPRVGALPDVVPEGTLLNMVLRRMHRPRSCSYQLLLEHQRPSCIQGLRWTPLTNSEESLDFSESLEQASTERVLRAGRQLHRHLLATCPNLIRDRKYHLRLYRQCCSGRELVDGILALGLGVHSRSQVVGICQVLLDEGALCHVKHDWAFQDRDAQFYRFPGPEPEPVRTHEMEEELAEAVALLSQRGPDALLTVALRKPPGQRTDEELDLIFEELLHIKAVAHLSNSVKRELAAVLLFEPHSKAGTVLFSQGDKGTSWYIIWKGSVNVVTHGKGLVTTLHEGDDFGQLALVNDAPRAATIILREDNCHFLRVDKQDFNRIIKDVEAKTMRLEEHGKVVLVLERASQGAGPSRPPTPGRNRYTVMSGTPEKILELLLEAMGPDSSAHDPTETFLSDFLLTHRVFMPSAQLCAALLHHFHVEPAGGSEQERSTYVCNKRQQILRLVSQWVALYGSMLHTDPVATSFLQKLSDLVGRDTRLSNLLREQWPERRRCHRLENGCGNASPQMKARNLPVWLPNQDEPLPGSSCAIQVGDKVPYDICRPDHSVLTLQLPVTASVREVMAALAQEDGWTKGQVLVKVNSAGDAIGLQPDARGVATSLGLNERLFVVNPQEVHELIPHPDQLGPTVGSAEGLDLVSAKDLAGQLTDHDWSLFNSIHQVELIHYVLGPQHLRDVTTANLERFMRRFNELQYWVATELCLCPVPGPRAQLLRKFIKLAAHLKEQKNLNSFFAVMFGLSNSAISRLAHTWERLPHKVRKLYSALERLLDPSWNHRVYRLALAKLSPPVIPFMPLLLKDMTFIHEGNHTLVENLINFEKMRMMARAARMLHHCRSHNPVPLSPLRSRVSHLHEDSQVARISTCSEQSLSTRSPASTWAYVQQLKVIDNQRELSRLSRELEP
For test [9], the target named is Rap guanine nucleotide exchange factor 4 (Homo sapiens) (UniProt Q8WZA2). The test is described as follows: Confirmatory qHTS for agonist of cAMP-regulated guanine nucleotide exchange factor 4 (EPAC2) (AID 1645884). Also: % is scaled to controls: 0 for no effect and ±100 for the full control effect; nearly all actives have a fitted effect of over 65% in size. Particulars: EPAC2 GEF activity, Rap1B-BODIPY-GDP fluorescence, percent relative to cAMP agonist control; series mostly up to 154 µM.
Sequence of Rap guanine nucleotide exchange factor 4 (Homo sapiens) (Q8WZA2 whole entry, looked up): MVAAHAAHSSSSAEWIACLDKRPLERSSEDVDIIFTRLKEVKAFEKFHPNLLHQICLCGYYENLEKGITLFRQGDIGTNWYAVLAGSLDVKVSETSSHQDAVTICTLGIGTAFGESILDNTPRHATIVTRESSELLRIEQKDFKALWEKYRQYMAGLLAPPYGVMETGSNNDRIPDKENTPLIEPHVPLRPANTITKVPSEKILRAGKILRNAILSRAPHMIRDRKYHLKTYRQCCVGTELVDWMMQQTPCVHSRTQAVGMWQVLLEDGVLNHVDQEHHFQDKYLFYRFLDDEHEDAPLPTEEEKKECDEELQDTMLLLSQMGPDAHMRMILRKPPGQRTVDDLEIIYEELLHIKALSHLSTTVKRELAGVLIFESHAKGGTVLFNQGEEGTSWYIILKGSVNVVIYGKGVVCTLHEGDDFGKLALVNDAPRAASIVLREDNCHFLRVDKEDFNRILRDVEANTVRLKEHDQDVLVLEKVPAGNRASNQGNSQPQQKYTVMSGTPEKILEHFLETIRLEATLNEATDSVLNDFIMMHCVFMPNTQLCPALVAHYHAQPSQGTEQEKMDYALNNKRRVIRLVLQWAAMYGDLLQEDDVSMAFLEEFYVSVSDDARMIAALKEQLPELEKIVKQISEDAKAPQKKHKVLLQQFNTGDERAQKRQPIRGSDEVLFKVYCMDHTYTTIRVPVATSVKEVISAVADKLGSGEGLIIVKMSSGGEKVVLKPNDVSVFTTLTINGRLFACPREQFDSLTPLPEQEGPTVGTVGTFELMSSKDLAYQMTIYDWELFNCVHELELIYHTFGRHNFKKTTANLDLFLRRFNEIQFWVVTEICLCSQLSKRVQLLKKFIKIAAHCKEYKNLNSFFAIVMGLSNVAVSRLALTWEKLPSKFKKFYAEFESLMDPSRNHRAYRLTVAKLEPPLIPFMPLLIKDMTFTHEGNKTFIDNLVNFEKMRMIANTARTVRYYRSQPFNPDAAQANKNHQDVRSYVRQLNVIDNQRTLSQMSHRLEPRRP
For test [10] the target is unchanged. The test is described as follows: Confirmatory qHTS for antagonist of cAMP-regulated guanine nucleotide exchange factor 4 (EPAC2) (AID 1645885). Also: nearly all actives have a fitted effect of over 25% in size. Particulars: EPAC2 Rap1B-BODIPY-GDP exchange fluorescence, biochemical; series mostly up to 114 µM.
In test [11] the target is Rap guanine nucleotide exchange factor 3 (Homo sapiens) (UniProt O95398). Nature of the test: Counterscreen qHTS for antagonist of cAMP-regulated guanine nucleotide exchange factor 3 (EPAC1) (AID 1645888).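 Also: fluorescence loss as bound BODIPY-GDP is released from Rap1B; % of control where 0% means no effect.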 Particulars: Rap1B-BODIPY-GDP nucleotide exchange, fluorescence; series mostly up to 154 µM. In short, it runs like this:
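Rap1B–BODIPY-GDP (250 nM) with 50 uM GDP; compounds pin-transferred to 9.74 nM–152 uM final (activator) or from 7.32 nM upwards (inhibitor). Fluorescence Ex/Em 480/540 nm read at 5 and 30 min, then after adding cAMP or buffer, at room temperature.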
For orientation: The purpose of a counterscreen is to sort out artefacts and off-target activity.

Results filed as inconclusive are left out. Calls of active or inactive are those of the source. Unless noted, calls follow the shape of the dose curve; as a rule, active = well fitted curve in the direction sought with a large enough effect; inconclusive = small, poorly fitted or top-dose-only effect, or another doubt; inactive = no such curve, though single readings can be large; an effect the other way counts as inactive or inconclusive.

Sequence of Glutathione peroxidase 1 (Homo sapiens) (P07203 whole entry, looked up): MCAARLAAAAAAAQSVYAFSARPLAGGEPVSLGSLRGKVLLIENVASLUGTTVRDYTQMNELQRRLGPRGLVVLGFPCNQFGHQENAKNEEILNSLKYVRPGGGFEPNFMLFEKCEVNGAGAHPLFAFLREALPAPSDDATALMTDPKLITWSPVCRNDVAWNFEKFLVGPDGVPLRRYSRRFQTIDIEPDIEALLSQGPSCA

`OC1COC(OCC2OC(OCCc3ccccc3)C(O)C(O)C2O)C(O)C1O` (stereo not drawn): the values for the activity in test [1], in [3] and in [4] were -64.8%, 0% and 0%, respectively. In test [2], the activity change, negative = inhibition was 0% [at 29.8 µM]. Besides, the Potency entry in test [5], in test [6] and in [7] was “inactive” throughout.

`COC(=O)C1=CO[C@@H](O[C@@H]2O[C@H](COC(=O)/C=C/c3cc(OC)c(O)c(OC)c3)[C@@H](O)[C@H](O)[C@H]2O)[C@@H]2C(CO)=CC[C@H]12`: the figures for the activity in test [1], in [3] and in [4] were -58.2%, -2.91% and -3.37%, respectively. For the same compound, the activity change, negative = inhibition in test [2] is -6.4% [at 19.1 µM]. In addition, the Potency result in test [5], in test [6] and in test [7] was “inactive” throughout.

As for `CC(C)(C)NC(=O)[C@@H]1C[C@@H]2CCCC[C@@H]2CN1C[C@@H](O)[C@H](Cc1ccccc1)NC(=O)[C@H](CC(N)=O)NC(=O)c1ccc2ccccc2n1`, the outcome in test [8], in test [9] and in test [11] was “inactive” in each case. Moreover, the Potency result in [10] was “inactive”.

For the compound `CC1(CO)CC[C@]2(C(=O)O[C@@H]3O[C@H](CO)[C@@H](O)[C@H](O)[C@H]3O)CC[C@]3(C)C(=CCC4[C@@]5(C)C[C@H](O)[C@H](O[C@@H]6OC[C@@H](O)[C@H](O)[C@H]6O)[C@@](C)(CO)C5CC[C@]43C)C2C1` (stereo partly drawn), the results for the activity in [1], in test [3] and in test [4] were -56.9%, 2.23% and 2.01%, respectively. Also, the activity change, negative = inhibition was 0.83% [at 19.1 µM] in test [2] and 4.3% [at 11.6 µM] (inactive) in test [7]. The Potency result in test [5] and in test [6] was “inactive” throughout.

With `C=Cc1cc(O)cc2nc(-c3ccc(O)c(F)c3)oc12`, the activity is -54.6% in [1], -36% in [3] and -50.4% in test [4]. Further, the Potency in [2] was 30.4 µM (active).

Turning to `COCCN(C)Cc1ccc2nc3sc(C(=O)N(C)C4CCCCC4)cn3c2c1`, the activity is -4.7% in test [1], 1.46% in test [3] and -2.94% in test [4]. The activity change, negative = inhibition in test [2] was determined as 0%. Besides, the Potency result in test [5], in [6] and in test [7] was “inactive” throughout.

As for `COc1ccc(/C=C/C(=O)O[C@@H]2[C@@H](OC(C)=O)[C@@H](OC(C)=O)[C@H](O[C@H]3[C@@H]4C=CO[C@@H](O[C@@H]5O[C@H](CO)[C@@H](O)[C@H](O)[C@H]5O)[C@@H]4[C@@]4(CO)O[C@@H]34)O[C@H]2C)cc1O`, the figures for the activity in test [1], in test [3] and in [4] were -68.6%, -11.7% and -9.65%, respectively. The activity change, negative = inhibition in test [2] was -5.06% [at 19.1 µM]. The Potency entry in [5] and in test [6] was “inactive” throughout.

Take `CC(=O)NCCCCn1c2c(c3ccccc31)C(=O)NCC2`: the activity is -9.83% in test [1], -4.05% in [3] and -4.46% in test [4]. Further, the activity change, negative = inhibition in test [2] is -8.34%. Moreover, the Potency result in test [5], in test [6] and in test [7] was “inactive” in each case.

Regarding `O=C(O)CCc1cccc(O[C@@H]2O[C@H](CO)[C@@H](O)[C@H](O)[C@H]2O)c1O`, the results for the activity in test [1], in test [3] and in [4] were -71.6%, 0.392% and -5.98%, respectively. In test [2], the activity change, negative = inhibition is 0.429%. Moreover, the Potency entry in test [5], in test [6] and in test [7] was “inactive” throughout.

Take `C=C1C(O[C@@H]2O[C@H](CO)[C@@H](O)[C@H](O)[C@@H]2O)CC2C(C)(C)C(O)CCC2(C)C1CC/C(C)=C\CO` (stereo partly drawn): the activity in [1] is -63.2%; in [3], 3.48%; in test [4], 0.548%. Besides, the activity change, negative = inhibition in test [2] was found to be 0% [at 29.8 µM]. The Potency result in [5], in test [6] and in [7] was “inactive” throughout.
